Activity calls are given as the source filed them. How the source made its calls: active means hit-call score of the fitted dose curve at least 0.9, where 1 is the maximum; inactive means score below 0.9.
Columns and labels:
[1] = read-out: TIMP metallopeptidase inhibitor 1 (TIMP1), TIMP1 (gene 7076); assay: BSK_hDFCGF_TIMP1: BioMAP Diversity Plus: hDFCGF Assay for TIMP metallopeptidase inhibitor 1 (TIMP1) Biomarker Activity (AID 2283062); conditions: primary human foreskin fibroblasts; actives raise or lower the signal
Outline: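 TIMP-1 measured by ELISA 24 h after chemical dosing of primary human skin fibroblasts, with gain or loss fitted relative to DMSO. Parallel SRB staining (560 nm) monitored overt cytotoxicity.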

[2] = read-out: Monokine induced gamma interferon (MIG), CXCL9 (gene 4283); assay: BSK_hDFCGF_MIG: BioMAP Diversity Plus: hDFCGF Assay for Monokine induced gamma interferon (MIG) Biomarker Activity (AID 2283063); conditions: primary human foreskin fibroblasts; actives raise or lower the signal
Outline: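 Human primary foreskin fibroblasts in the hDFCGF system, exposed to test chemical for 24 h; MIG measured by ELISA. Bidirectional curve fitting against DMSO negative control as activity baseline.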

[3] = read-out: Matrix Metallopeptidase 1 (MMP1), MMP1 (gene 4312); assay: BSK_hDFCGF_MMP1: BioMAP Diversity Plus: hDFCGF Assay for Matrix Metallopeptidase 1 (MMP1) Biomarker Activity (AID 2283064); conditions: primary human foreskin fibroblasts; actives raise or lower the signal
Outline: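 Primary human foreskin fibroblasts in the hDFCGF system were dosed with test chemical, and MMP1 was measured by ELISA 24 h later. Values come from bidirectional curve fitting against the DMSO baseline.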

[4] = read-out: Vascular cell adhesion molecule 1 (VCAM1), VCAM1 (gene 7412); assay: BSK_hDFCGF_VCAM1: BioMAP Diversity Plus: hDFCGF Assay for Vascular cell adhesion molecule 1 (VCAM1) Biomarker Activity (AID 2283065); conditions: primary human foreskin fibroblasts; actives raise or lower the signal;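 on AC50: VCAM-1 protein level quantified by ELISA after 24 h chemical exposure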
Outline: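 ELISA readout of VCAM-1 on human dermal fibroblast primary cultures, 24 h after chemical exposure. Gain or loss of signal fitted in both directions against DMSO baseline.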

[5] = read-out: Plasminogen activator inhibitor-1 (PAI1), SERPINE1 (gene 5054); assay: BSK_hDFCGF_PAI1: BioMAP Diversity Plus: hDFCGF Assay for Plasminogen activator inhibitor-1 (PAI1) Biomarker Activity (AID 2283066); conditions: primary human foreskin fibroblasts; actives raise or lower the signal
Outline: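 PAI-1 levels, determined by ELISA, served as the endpoint in human foreskin fibroblast cultures exposed to compound for 24 h, with DMSO as baseline.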

[6] = read-out: Intercellular Adhesion Molecule 1 (ICAM1), ICAM1 (gene 3383); assay: BSK_KF3CT_ICAM1: BioMAP Diversity Plus: KF3CT Assay for Intercellular Adhesion Molecule 1 (ICAM1) Biomarker Activity (AID 2283067); conditions: primary human keratinocytes with fibroblasts; actives raise or lower the signal
Outline: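 Cell-surface ICAM-1 was measured by ELISA 24 h after dosing primary human skin keratinocytes co-cultured with fibroblasts. Parallel SRB staining tracked overt cytotoxicity. Gain or loss of signal was fitted relative to DMSO.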

[7] = read-out: Interferon-gamma inducible Protein 10 (IP10), CXCL10 (gene 3627); assay: BSK_KF3CT_IP10: BioMAP Diversity Plus: KF3CT Assay for Interferon-gamma inducible Protein 10 (IP10) Biomarker Activity (AID 2283068); conditions: primary human keratinocytes with fibroblasts; actives raise or lower the signal
Outline: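 Signal is secreted/surface IP-10 by ELISA in a human primary skin co-culture of keratinocytes and foreskin fibroblasts, taken 24 h post-dosing; DMSO served as negative control.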

[8] = BSK_KF3CT_SRB: Viability Assessment in the BioMAP Diversity Plus: KF3CT Assay (AID 2283069); conditions: primary human keratinocytes with fibroblasts;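 further: total protein by sulforhodamine B staining as a cytotoxicity measure; read 24 h after compound addition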
Outline: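 Human primary keratinocyte plus foreskin fibroblast co-culture exposed to chemicals for 24 h. Total protein measured by 0.1% sulforhodamine B staining after 10% TCA fixation, read at 560 nm; bidirectional fitting versus DMSO baseline.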

[9] = read-out: Interleukin-1 alpha (IL1a), IL1A (gene 3552); assay: BSK_KF3CT_IL1a: BioMAP Diversity Plus: KF3CT Assay for Interleukin-1 alpha (IL1a) Biomarker Activity (AID 2283070); conditions: primary human keratinocytes with fibroblasts; actives raise or lower the signal
Outline: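 Human keratinocyte plus foreskin fibroblast primary co-culture, sampled 24 h after chemical dosing. IL-1a measured by ELISA; responses fitted bidirectionally against DMSO baseline (negative control), so gain or loss of signal both count.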

[10] = read-out: TIMP metallopeptidase inhibitor 2 (TIMP2), TIMP2 (gene 7077); assay: BSK_KF3CT_TIMP2: BioMAP Diversity Plus: KF3CT Assay for TIMP metallopeptidase inhibitor 2 (TIMP2) Biomarker Activity (AID 2283071); conditions: primary human keratinocytes with fibroblasts; actives raise or lower the signal
Outline: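 Keratinocyte–fibroblast co-culture, 24 h exposure; TIMP-2 ELISA, DMSO-normalised bidirectional fit. Parallel SRB (0.1%, TCA-fixed, 560 nm) total-protein staining gauges cytotoxicity.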

[11] = read-out: Transforming growth factor beta 1 (TGFb1), TGFB1 (gene 7040); assay: BSK_KF3CT_TGFb1: BioMAP Diversity Plus: KF3CT Assay for Transforming growth factor beta 1 (TGFb1) Biomarker Activity (AID 2283072); conditions: primary human keratinocytes with fibroblasts; actives raise or lower the signal
Outline: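 Signal changes in either direction, relative to DMSO, define activity here. TGF-b1 is read by ELISA from a human keratinocyte-fibroblast co-culture 24 h post-dose.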

[12] = read-out: C-C motif chemokine 2 (Homo sapiens) (UniProt P13500); assay: BSK_KF3CT_MCP1: BioMAP Diversity Plus: KF3CT Assay for Monocyte Chemoattractant Protein 1 (MCP1/CCL2) Biomarker Activity (AID 2283073); conditions: primary human keratinocytes with fibroblasts; actives raise or lower the signal
Outline: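 ELISA read-out of MCP-1, 24 h post-dose, in primary human skin keratinocytes co-cultured with fibroblasts. Parallel SRB staining monitors cytotoxicity; changes fitted both directions relative to DMSO.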

[13] = read-out: Matrix Metallopeptidase 9 (MMP9), MMP9 (gene 4318); assay: BSK_KF3CT_MMP9: BioMAP Diversity Plus: KF3CT Assay for Matrix Metallopeptidase 9 (MMP9) Biomarker Activity (AID 2283074); conditions: primary human keratinocytes with fibroblasts; actives raise or lower the signal;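 on AC50: MMP9 protein level quantified by ELISA in the co-culture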
Outline: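 Keratinocyte plus foreskin fibroblast human primary skin co-culture was dosed with chemical and MMP-9 was quantified by ELISA 24 h later. Bidirectional curve fitting used DMSO as negative control and activity baseline.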

[14] = read-out: urokinase plasminogen activator (uPA), PLAU (gene 5328); assay: BSK_KF3CT_uPA: BioMAP Diversity Plus: KF3CT Assay for urokinase plasminogen activator (uPA) Biomarker Activity (AID 2283075); conditions: primary human keratinocytes with fibroblasts; actives raise or lower the signal
Outline: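 Human keratinocyte plus foreskin fibroblast primary co-culture exposed to chemical for 24 h. uPA levels were quantified by ELISA, and activity was fitted bidirectionally against a DMSO negative-control baseline.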

CD40, CD40 (gene 958) = assay: BSK_LPS_CD40: BioMAP Diversity Plus: LPS Assay for CD40 Biomarker Activity (AID 2283076); conditions: primary human HUVEC with PBMC; actives raise or lower the signal
Outline: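 In the LPS system of human endothelial cells with peripheral blood mononuclear cells, CD40 levels were read by ELISA 24 h post-treatment. Signal changes in either direction were fitted against the DMSO baseline, with parallel SRB protein staining.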

[15] = read-out: E-selectin (Homo sapiens) (UniProt P16581); assay: BSK_LPS_Eselectin: BioMAP Diversity Plus: LPS Assay for Eselectin Biomarker Activity (AID 2283077); conditions: primary human HUVEC with PBMC; actives raise or lower the signal
Outline: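 E-selectin ELISA on LPS-stimulated endothelial cell/PBMC co-cultures, read 24 h post-treatment; gains and losses fitted against DMSO. Parallel SRB staining (0.1% SRB after 10% TCA fixation, 560 nm) flags overt cytotoxicity.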

[16] = read-out: Interleukin-8 (IL8), CXCL8 (gene 3576); assay: BSK_LPS_IL8: BioMAP Diversity Plus: LPS Assay for Interleukin-8 (IL8) Biomarker Activity (AID 2283078); conditions: primary human HUVEC with PBMC; actives raise or lower the signal
Outline: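 ELISA read-out of IL-8 after 24 h chemical treatment of LPS-activated endothelial/PBMC human primary co-cultures. Changes either up or down relative to DMSO; overt cytotoxicity checked by sulforhodamine B staining in parallel wells.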

[17] = BSK_LPS_SRB: Viability Assessment in the BioMAP Diversity Plus: LPS Assay (AID 2283079); conditions: primary human HUVEC with PBMC;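 further: total protein by sulforhodamine B absorbance as a cytotoxicity measure; measured one day after compound addition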
Outline: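 SRB viability endpoint: cells fixed with 10% TCA, stained with 0.1% SRB, read at 560 nm, 24 h post-dose. HUVEC/PBMC co-culture; signal change in either direction scored relative to DMSO.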

[18] = read-out: Interleukin-1 alpha (IL1a), IL1A (gene 3552); assay: BSK_LPS_IL1a: BioMAP Diversity Plus: LPS Assay for Interleukin-1 alpha (IL1a) Biomarker Activity (AID 2283080); conditions: primary human HUVEC with PBMC; actives raise or lower the signal
Outline: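 Readout is IL-1a level by ELISA, 24 h post-dose, fitted as gain or loss relative to DMSO. System: LPS-activated human primary co-culture of vascular endothelium and peripheral blood mononuclear cells, with parallel SRB total-protein cytotoxicity.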

[19] = read-out: Monocyte Chemoattractant Protein-1 (MCP1), CCL2 (gene 6347); assay: BSK_LPS_MCP1: BioMAP Diversity Plus: LPS Assay for Monocyte Chemoattractant Protein-1 (MCP1) Biomarker Activity (AID 2283081); conditions: primary human HUVEC with PBMC; actives raise or lower the signal;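 on AC50: secreted MCP-1 protein quantified by ELISA in culture supernatant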
Outline: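 Secreted MCP-1 read by ELISA at 24 h post-dosing in an LPS-activated co-culture of endothelial cells with peripheral blood mononuclear cells. Fits run in both directions, DMSO as baseline; parallel SRB staining tracks overt cytotoxicity.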

Measured: AC50

Sequence of E-selectin (Homo sapiens) (P16581 whole entry, looked up): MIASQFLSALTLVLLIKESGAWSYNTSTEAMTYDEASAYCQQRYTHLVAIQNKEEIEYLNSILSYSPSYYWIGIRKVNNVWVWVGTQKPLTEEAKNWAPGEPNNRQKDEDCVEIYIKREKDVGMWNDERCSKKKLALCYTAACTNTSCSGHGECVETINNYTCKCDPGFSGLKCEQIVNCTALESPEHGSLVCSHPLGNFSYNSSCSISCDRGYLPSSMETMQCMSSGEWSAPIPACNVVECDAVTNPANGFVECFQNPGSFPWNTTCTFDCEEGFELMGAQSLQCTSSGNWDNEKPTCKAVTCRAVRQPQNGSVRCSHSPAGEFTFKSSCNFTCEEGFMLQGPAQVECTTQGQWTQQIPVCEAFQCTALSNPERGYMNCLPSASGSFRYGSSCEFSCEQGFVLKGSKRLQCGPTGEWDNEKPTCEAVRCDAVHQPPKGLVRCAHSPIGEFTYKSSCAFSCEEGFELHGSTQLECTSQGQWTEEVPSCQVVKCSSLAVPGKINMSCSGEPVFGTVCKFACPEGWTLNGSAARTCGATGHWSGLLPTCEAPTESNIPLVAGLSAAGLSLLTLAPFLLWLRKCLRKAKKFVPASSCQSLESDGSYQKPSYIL

C/C=C/c1ccc(OC)cc1
active: [19] 13.8 µM
inactive: all other assays above

CC1=C(C)S(=O)(=O)CCS1(=O)=O
active: CD40, CD40 (gene 958) 4.33 µM
inactive: all other assays above

C=CCCCCCCCCCCCC
inactive: all assays above

CC(C)(C)c1ccccc1
not listed: [10]
inactive: all other assays above

CCCCCCCC(=O)OC
inactive: all assays above

CCC(C)N(C)C(=O)c1cc2ccccc2c(-c2ccccc2Cl)n1 (stereo not drawn)
inactive: all assays above

CCCCc1nc2cccnc2n1Cc1ccc(-c2ccccc2-c2nnn[nH]2)cc1
active: [7] 29.7 µM | [13] 0.0268 µM
inactive: all other assays above

O=Cc1ccccc1C=O
inactive: all assays above

CCCCCCCCCCCCCCOS(=O)(=O)O
inactive: CD40, CD40 (gene 958) | [15] | [16] | [17] | [18] | [19]
active: [1] 9.76 µM | [2] 7.52 µM | [3] 5.54 µM | [4] 7.85 µM | [5] 9.05 µM | [6] 16.2 µM | [7] 8.99 µM | [8] 8 µM | [9] 10.3 µM | [10] 7.76 µM | [11] 5.78 µM | [12] 8.92 µM | [13] 8.96 µM | [14] 9.42 µM

CN(C)C(=O)NC1(c2ccccc2)CCN(CCC[C@]2(c3ccc(Cl)c(Cl)c3)CCCN(C(=O)c3ccccc3)C2)CC1
active: [16] 8.1 µM
inactive: all other assays above

CC(=O)S[C@H](C(=O)N[C@H]1Cc2ccccc2[C@H]2CCC[C@@H](C(=O)O)N2C1=O)C(C)C
inactive: all assays above

CC(C)NCC(O)c1ccc(O)c(O)c1 (stereo not drawn)
inactive: all assays above

O=[Si]=O
not listed: [12]
inactive: all other assays above
